Records with an inconclusive call do not appear. Calls of active or inactive are those of the source.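 The calls were made as follows, unless noted: active = viability increase at or above a cutoff of the median across tested compounds plus 3 SD (cut at about 8.5% in these data, passing the limit was not always enough); inconclusive = some gains above the cutoff, reason not given; inactive = the rest.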
Key:
[1] = Her2 expression decrease, cell viability multiplex – SKBR3 breast tumor cells, AlphaScreen, ATP viability, primary screen (AID 461;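 active = Her2 level under about 52% in both replicate screens, with viability over 70% of control, limit read from the data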;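 as to Her2 level: lower value means less Her2 protein in the cells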;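 as to viability: percent of carrier control wells set as 100% viability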); details: SKBR3 Her2 protein level, 18-24 h, measured here: SKBR3 viability, ATP luminescence, at 10 µM
[2] = target: Receptor tyrosine-protein kinase erbB-2 (Homo sapiens) (UniProt P04626); assay: as above; details: 18-24 h, at 10 µM, stronger effect = lower value
Receptor tyrosine-protein kinase erbB-2 (Homo sapiens), sequence (P04626 whole entry, looked up): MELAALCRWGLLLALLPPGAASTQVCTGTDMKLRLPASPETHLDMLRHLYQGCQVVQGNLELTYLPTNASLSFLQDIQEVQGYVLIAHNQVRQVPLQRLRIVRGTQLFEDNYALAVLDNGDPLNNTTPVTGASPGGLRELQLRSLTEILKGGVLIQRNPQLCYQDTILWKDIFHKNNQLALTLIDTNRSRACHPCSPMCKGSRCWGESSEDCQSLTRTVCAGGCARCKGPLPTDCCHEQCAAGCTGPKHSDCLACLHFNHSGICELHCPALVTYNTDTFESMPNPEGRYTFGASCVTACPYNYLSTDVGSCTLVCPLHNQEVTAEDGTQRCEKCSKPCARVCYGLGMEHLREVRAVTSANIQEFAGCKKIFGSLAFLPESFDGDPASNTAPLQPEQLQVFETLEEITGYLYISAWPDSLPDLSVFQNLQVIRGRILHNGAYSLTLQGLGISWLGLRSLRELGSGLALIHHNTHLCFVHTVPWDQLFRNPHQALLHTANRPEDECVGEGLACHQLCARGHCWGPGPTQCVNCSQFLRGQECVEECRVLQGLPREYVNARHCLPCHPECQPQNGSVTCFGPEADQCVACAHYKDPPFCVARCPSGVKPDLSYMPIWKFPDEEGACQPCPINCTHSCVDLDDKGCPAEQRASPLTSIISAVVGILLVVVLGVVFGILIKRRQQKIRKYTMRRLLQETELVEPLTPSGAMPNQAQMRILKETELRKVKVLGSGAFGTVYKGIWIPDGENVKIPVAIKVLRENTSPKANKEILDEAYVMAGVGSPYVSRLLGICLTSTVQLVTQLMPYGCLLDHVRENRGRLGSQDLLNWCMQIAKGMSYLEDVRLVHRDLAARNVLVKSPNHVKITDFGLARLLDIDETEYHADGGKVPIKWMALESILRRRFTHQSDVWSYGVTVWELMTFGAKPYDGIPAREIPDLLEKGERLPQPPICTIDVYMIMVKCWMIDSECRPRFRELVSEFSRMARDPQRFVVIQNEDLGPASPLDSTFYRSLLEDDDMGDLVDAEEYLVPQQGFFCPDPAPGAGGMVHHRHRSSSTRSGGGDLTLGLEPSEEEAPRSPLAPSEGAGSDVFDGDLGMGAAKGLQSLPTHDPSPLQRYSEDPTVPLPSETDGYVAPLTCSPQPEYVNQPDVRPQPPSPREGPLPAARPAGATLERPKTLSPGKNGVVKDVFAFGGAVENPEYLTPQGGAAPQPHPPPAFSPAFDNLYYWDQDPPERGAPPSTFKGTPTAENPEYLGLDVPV

[3] = reduced viability of SK-BR-3 breast cancer cells – cell-based, 24 h, human, pilot screen (AID 572;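 active = viability at or below 10% of carrier control in both of two separate runs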;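 also: compound exposure lasted between 18 and 24 h rather than exactly 24 h; 100% = carrier-treated control wells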); details: SK-BR-3 viability, CellTiter-Glo luminescence, at 10 µM, stronger effect = lower value
[4] = HUVEC growth inhibition – cell-based, human, primary screen (AID 575;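 active = viability at or below 30% in both replicate assays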;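 also: 100% = median of untreated cell wells with 0.1% DMSO on each plate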); details: HUVEC proliferation, CellTiter-Glo luminescence, 72 h; at 10 µM; stronger effect = lower value
[5] = H69AR cell proliferation blockers – human, duplicate replicates, primary screen (AID 580;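 active = viability at or under a set limit in both replicates, limit being median viability minus 3 SD, cut at about 48% in these data, passing the limit was not always enough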;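 also: 100% = mean luminescence of untreated wells and 0% = no signal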); details: H69AR lung tumor cells viability, ATP luminescence, 72 h; at 10 µM; stronger effect = lower value
[6] = MRP1 drug-resistance reversers in H69AR cells – cell-based, doxorubicin co-treatment, pilot screen (AID 601;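 active = viability loss from added drug above about 55%, and viability with drug at most 40%, in both replicates, limit read from the data, passing the limit was not always enough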); details: CellTiter-Glo, 72 h, at 10 µM; for differential viability (reversal): stronger effect = higher value
[7] = yeast transport mutant growth inhibition pilot in 384-well plates, post-Golgi transport modulator project (AID 636; in the data active = inhibition above about 31%); details: absorbance 615 nm, about 18 h, stronger effect = higher value
[8] = growth suppression of yeast trafficking mutant, preliminary HTS, modulators of trafficking downstream of Golgi apparatus project, 1536-format plate, OD 615 nm (AID 637; in the data active = inhibition above about 30%); details: yeast transport mutant growth, absorbance 615 nm, 18 h; stronger effect = higher value
[9] = S. cerevisiae growth inhibition in permissive medium (OD615), pilot counter-assay for S. cerevisiae lifespan shortening project, permissive growth control (AID 705;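 active = growth inhibition above 25% in both replicates, a cutoff set 3 SD above the mean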); details: OD615, 24 h, at 10 µM, stronger effect = higher value
[10] = S. cerevisiae growth inhibition in restrictive medium, OD615, pilot screen, restrictive growth control, yeast lifespan reduction project (AID 706;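 active = growth inhibition above a set limit, 3 SD over mean compound inhibition, in both replicates, cut at about 43% in these data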;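 also: modified DeaD lifespan yeast strain shifted to restrictive glucose medium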); details: OD615, 48 h, at 10 µM, stronger effect = higher value
[11] = doxorubicin toxicity protection in MRP-1 cells – H69AR cells, CellTiter-Glo, duplicate, MRP-1 activator project, pilot screen (AID 807); details: H69AR viability with doxorubicin, CellTiter-Glo luminescence; at 10 µM; stronger effect = higher value;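 also: compound pretreatment 18-22 h then 72 h combined with doxorubicin; 0% = doxorubicin alone and 100% = vehicle without doxorubicin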
[12] = viability of HCT116 without oncogenic beta-catenin – human colon tumor cells, pilot screen (AID 823;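 active = cell viability at or below a set limit in both duplicate runs, the limit being the all-compound median minus 4 SD, cut at about 23% in these data, passing the limit was not always enough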;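 also: 0% = wells killed by 20 µM Hyamine and 100% = untreated DMSO cell wells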); details: HCT116 beta-catenin knockout viability, CellTiter-Glo, 60 h; at 10 µM; stronger effect = lower value
[13] = viability of PTEN-null HCT116 cells – cell-based, HCT116 clonal line, CellTiter-Glo, pilot screen (AID 824;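 active = viability at or below 27.92% in each of two runs, the all-compound median minus 4 SD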;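 also: 0% = 20 µM Hyamine control and 100% = vehicle cell control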); details: HCT116 PTEN-deleted viability, 60 h, at 10 µM, stronger effect = lower value
[14] = RAM pathway blockade in budding yeast – dse1pr::URA3 reporter, 5-FOA selection, pilot screen (AID 869;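 active = inhibition over a set limit, the all-compound mean plus 3 SD, in both replicate runs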;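 also: 0% = DMSO wells with no growth and 100% = 10 µM 1-NA-PP1 with full growth; RAM network block rescues cells from 5-FOA so hits raise OD615 growth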); details: S. cerevisiae dse1pr::URA3 5-FOA growth, OD615, 2 d; at 10 µM; stronger effect = higher value; strain carries analog-sensitive mutant Cbk1 kinase
[15] = RAM signaling pathway blockade in yeast – S. cerevisiae, Pdr1DBD-CYC8 efflux-inhibited sensitized strain, primary screen (AID 1298;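 active = RAM network inhibition above 8.4% in each of two replicates, 3 SD over the compound average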;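 also: 0% = DMSO untreated cells without growth and 100% = 10 µM 1-NA-PP1 full growth; higher means more yeast growth rescued from 5-FOA killing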); details: S. cerevisiae cbk1-as DSE1-URA3 strain, 5-FOA growth OD615, 2 d; at 50 µM; stronger effect = higher value
[16] = H69AR cells + 2 uM doxorubicin, measured here: viability with 2 uM doxorubicin, stronger effect = lower value
[17] = H69AR cells, compound alone cytotoxicity

COC(=O)c1ccccc1NC1c2ccccc2C(=O)N1c1cccnc1 (centres undefined)
95%: viability [1]
inactive: Her2 level [2] 109% | viability [3] 95% | viability [4] 86.9% | viability [5] 84.7% | differential viability (reversal) ([6]; H69AR cells + 2 uM doxorubicin) -0.77% | inhibition [7] 1.07% | inhibition [8] 0.33% | growth inhibition [9] -16.1% | growth inhibition [10] 3.47% | viability increase [11] -0.86% | viability [12] 94.4% | viability [13] 89.8% | inhibition [14] -1.07% | RAM network inhibition [15] 4.8%
85.4%: viability [6, 16]
84.7%: viability [6, 17]

C=CCSc1nc2sc(C)c(C)c2c(=O)[nH]1
97.5%: viability [1]
inactive: Her2 level [2] 107% | viability [3] 97.5% | viability [4] 83.3% | viability [5] 90.7% | differential viability (reversal) ([6]; H69AR cells + 2 uM doxorubicin) 9.9% | inhibition [7] -5.87% | inhibition [8] -10.3% | growth inhibition [9] -7.21% | growth inhibition [10] -12.2% | viability increase [11] 0.97% | viability [12] 109% | viability [13] 89% | inhibition [14] 1.19% | RAM network inhibition [15] 4.66%
90.7%: viability [6, 17]
80.8%: viability [6, 16]

CCCNC(=O)C1CCN(S(=O)(=O)c2ccc3nc4c(c(C(=O)O)c3c2)CCCCC4)CC1
99%: viability [1]
96.6%: viability [6, 16]
inactive: Her2 level [2] 92% | viability [3] 99% | viability [4] 105% | viability [5] 98.7% | differential viability (reversal) ([6]; H69AR cells + 2 uM doxorubicin) 2.09% | inhibition [7] -1.87% | inhibition [8] 8.36% | growth inhibition [9] 2.08% | growth inhibition [10] -0.39% | viability increase [11] 1.14% | viability [12] 108% | viability [13] 103% | inhibition [14] 2.09% | RAM network inhibition [15] 7.93%
98.7%: viability [6, 17]

CC(c1ccccc1)n1cnc2ccccc21 (centres undefined)
82%: viability [1]
93.5%: viability [6, 17]
93.3%: viability [6, 16]
inactive: Her2 level [2] 104% | viability [3] 82% | viability [4] 93.4% | viability [5] 93.5% | differential viability (reversal) ([6]; H69AR cells + 2 uM doxorubicin) 0.135% | inhibition [7] -1.15% | inhibition [8] 0.33% | growth inhibition [9] -3.42% | growth inhibition [10] 0.48% | viability increase [11] -1.05% | viability [12] 103% | viability [13] 95.2% | inhibition [14] -0.115% | RAM network inhibition [15] 0.83%

COCCNC(=O)c1ccc(CS(=O)(=O)c2c(Cl)cccc2Cl)o1
98.9%: viability [6, 17]
94.8%: viability [6, 16]
84.5%: viability [1]
inactive: Her2 level [2] 116% | viability [3] 84.5% | viability [4] 84% | viability [5] 98.9% | differential viability (reversal) ([6]; H69AR cells + 2 uM doxorubicin) 4.06% | inhibition [7] -3.47% | inhibition [8] -4.83% | growth inhibition [9] -17.4% | growth inhibition [10] -11.8% | viability increase [11] -1.73% | viability [12] 103% | viability [13] 93% | inhibition [14] 1.32% | RAM network inhibition [15] 1.21%

CC1=C(C(=O)OC(C)C)C(c2ccccn2)n2ncnc2N1 (centres undefined)
98.1%: viability [6, 17]
92.1%: viability [6, 16]
inactive: Her2 level [2] 113% | viability [3] 108% | viability [4] 89.5% | viability [5] 98.1% | differential viability (reversal) ([6]; H69AR cells + 2 uM doxorubicin) 6.04% | inhibition [7] -3.2% | inhibition [8] 0.83% | growth inhibition [9] -5.88% | growth inhibition [10] -3.54% | viability increase [11] -0.55% | viability [12] 106% | viability [13] 99.5% | inhibition [14] 2.84% | RAM network inhibition [15] 7.35%
108%: viability [1]

COc1ccc(OC)c(C(=O)c2ccc(C(=O)O)cc2)c1
120%: viability [1]
inactive: Her2 level [2] 107% | viability [3] 120% | viability [4] 87.2% | viability [5] 103% | differential viability (reversal) ([6]; H69AR cells + 2 uM doxorubicin) 6.11% | inhibition [7] -3.73% | inhibition [8] 1.94% | growth inhibition [9] -10.1% | growth inhibition [10] -16.1% | viability increase [11] 0.88% | viability [12] 105% | viability [13] 103% | inhibition [14] 1.67% | RAM network inhibition [15] 0.12%
103%: viability [6, 17]
96.5%: viability [6, 16]

CC1Cn2c(nnc2-c2ccc(F)cc2)S1 (centres undefined)
inactive: Her2 level [2] 105% | viability [3] 112% | viability [4] 107% | viability [5] 93.7% | differential viability (reversal) ([6]; H69AR cells + 2 uM doxorubicin) -1.42% | inhibition [7] -2.4% | inhibition [8] -4% | growth inhibition [9] -9.71% | growth inhibition [10] -14.2% | viability increase [11] -0.42% | viability [12] 112% | viability [13] 101% | inhibition [14] 1.92% | RAM network inhibition [15] 3.35%
93.7%: viability [6, 17]
95.2%: viability [6, 16]
112%: viability [1]

CN(Cc1ccccc1)S(=O)(=O)c1ccc(S(=O)(=O)N2CCN(CCC#N)CC2)cc1
77.2%: viability [6, 17]
61.8%: viability [6, 16]
inactive: Her2 level [2] 116% | viability [3] 91% | viability [4] 92.4% | viability [5] 77.2% | differential viability (reversal) ([6]; H69AR cells + 2 uM doxorubicin) 15.4% | inhibition [7] -4.23% | inhibition [8] -7.17% | growth inhibition [9] -12% | growth inhibition [10] -4.41% | viability increase [11] -8.59% | viability [12] 96.9% | viability [13] 92.3% | inhibition [14] 0.725% | RAM network inhibition [15] 4.91%
91%: viability [1]

CCCNc1nc(N2CCOCC2)nc(N2CCOCC2)n1
93.9%: viability [6, 16]
inactive: Her2 level [2] 110% | viability [3] 97.5% | viability [4] 109% | viability [5] 90.5% | differential viability (reversal) ([6]; H69AR cells + 2 uM doxorubicin) -3.39% | inhibition [7] -0.52% | inhibition [8] -7.38% | growth inhibition [9] -4.61% | growth inhibition [10] 2.38% | viability increase [11] -0.12% | viability [12] 92.8% | viability [13] 102% | inhibition [14] 1.26% | RAM network inhibition [15] 2.19%
97.5%: viability [1]
90.5%: viability [6, 17]

O=C(Cn1ncc2c1-c1ccccc1OC2)N1CCN(c2ccccn2)CC1
inactive: Her2 level [2] 108% | viability [3] 91.5% | viability [4] 101% | viability [5] 89.7% | differential viability (reversal) ([6]; H69AR cells + 2 uM doxorubicin) 4.26% | inhibition [7] -2.05% | inhibition [8] 0.67% | growth inhibition [9] -9.33% | growth inhibition [10] -14.6% | viability increase [11] -1.13% | viability [12] 99.9% | viability [13] 92.7% | inhibition [14] 0.525% | RAM network inhibition [15] 3.36%
85.5%: viability [6, 16]
91.5%: viability [1]
89.7%: viability [6, 17]

COc1ccc(CCNC(=O)c2cc3sc(Cl)cc3n2C)cc1OC
89.5%: viability [1]
90.7%: viability [6, 17]
inactive: Her2 level [2] 94% | viability [3] 89.5% | viability [4] 98.3% | viability [5] 90.7% | differential viability (reversal) ([6]; H69AR cells + 2 uM doxorubicin) -3.9% | inhibition [7] -3.59% | inhibition [8] -8% | growth inhibition [9] -5.07% | growth inhibition [10] 12.9% | viability increase [11] 3.32% | viability [12] 65.2% | viability [13] 77.3% | inhibition [14] 0.605% | RAM network inhibition [15] 1.25%
94.6%: viability [6, 16]

— PubChem BioAssay
